High-throughput results: PubChem BioAssay, Center for Chemical Genomics, University of Michigan
The full list was thinned out, with hits kept by preference.
Dicer inh – human Dicer pre-microRNA cleavage inhibition | cat-ELCCA pre-miR-21 Dicer processing, chemiluminescence; active compounds read high | z-score at 25 µM | 47,000 tested, 6% active; in the data active means z-score above about 3, passing the limit was not always enough;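 further: higher signal means more uncleaved substrate so more Dicer inhibition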
Target sequence (Q9UPY3 whole entry, looked up): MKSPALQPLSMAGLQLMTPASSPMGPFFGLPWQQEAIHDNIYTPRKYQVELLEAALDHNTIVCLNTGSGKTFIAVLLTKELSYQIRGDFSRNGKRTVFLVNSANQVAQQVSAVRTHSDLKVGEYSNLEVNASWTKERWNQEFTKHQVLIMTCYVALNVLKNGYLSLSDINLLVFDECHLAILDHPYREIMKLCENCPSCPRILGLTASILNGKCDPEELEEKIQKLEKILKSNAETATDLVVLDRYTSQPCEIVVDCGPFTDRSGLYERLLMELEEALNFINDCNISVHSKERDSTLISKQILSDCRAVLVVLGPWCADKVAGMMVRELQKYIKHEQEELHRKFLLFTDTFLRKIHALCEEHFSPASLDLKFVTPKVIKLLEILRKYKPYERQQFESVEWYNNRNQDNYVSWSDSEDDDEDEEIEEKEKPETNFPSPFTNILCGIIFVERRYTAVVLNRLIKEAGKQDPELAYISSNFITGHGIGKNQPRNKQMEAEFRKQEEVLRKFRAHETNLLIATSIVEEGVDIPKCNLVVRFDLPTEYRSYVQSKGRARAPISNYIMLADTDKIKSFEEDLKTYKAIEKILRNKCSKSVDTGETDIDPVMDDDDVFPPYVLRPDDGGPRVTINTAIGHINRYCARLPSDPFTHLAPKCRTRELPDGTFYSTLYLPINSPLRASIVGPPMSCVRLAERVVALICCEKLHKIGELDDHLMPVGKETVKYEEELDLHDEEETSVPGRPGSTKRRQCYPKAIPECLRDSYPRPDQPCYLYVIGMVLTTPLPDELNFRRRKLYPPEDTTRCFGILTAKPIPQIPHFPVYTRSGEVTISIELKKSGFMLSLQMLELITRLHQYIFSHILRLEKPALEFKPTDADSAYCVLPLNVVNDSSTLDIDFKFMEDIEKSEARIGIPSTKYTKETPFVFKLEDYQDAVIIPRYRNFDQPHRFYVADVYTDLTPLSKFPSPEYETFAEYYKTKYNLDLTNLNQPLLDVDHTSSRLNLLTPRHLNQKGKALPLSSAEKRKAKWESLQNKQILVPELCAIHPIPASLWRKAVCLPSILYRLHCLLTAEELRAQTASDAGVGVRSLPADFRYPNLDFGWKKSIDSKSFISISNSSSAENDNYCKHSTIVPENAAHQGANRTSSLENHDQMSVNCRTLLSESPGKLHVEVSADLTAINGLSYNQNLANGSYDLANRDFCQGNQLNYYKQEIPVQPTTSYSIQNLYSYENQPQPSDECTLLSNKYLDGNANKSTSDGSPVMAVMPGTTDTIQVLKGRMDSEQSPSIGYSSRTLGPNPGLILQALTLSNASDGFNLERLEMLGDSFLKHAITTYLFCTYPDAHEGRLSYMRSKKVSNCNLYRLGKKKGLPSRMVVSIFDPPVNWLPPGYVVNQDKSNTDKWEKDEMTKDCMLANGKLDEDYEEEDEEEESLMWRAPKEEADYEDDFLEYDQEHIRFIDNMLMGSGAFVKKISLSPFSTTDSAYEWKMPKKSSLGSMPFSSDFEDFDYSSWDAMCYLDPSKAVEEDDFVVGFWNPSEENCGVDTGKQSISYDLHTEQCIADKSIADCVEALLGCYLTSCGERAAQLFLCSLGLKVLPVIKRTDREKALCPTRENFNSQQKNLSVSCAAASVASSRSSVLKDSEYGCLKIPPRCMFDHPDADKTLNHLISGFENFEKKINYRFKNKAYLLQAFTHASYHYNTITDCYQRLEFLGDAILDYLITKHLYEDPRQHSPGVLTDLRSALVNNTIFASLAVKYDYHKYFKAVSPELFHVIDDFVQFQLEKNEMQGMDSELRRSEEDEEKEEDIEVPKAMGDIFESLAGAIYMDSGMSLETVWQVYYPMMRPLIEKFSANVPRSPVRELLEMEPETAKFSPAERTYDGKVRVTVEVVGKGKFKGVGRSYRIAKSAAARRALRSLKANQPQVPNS
Of the large screens only hits and unclear results are named; the others gave an inactive call.

CSc1nnc(-c2cccc([N+](=O)[O-])c2)o1	none
COc1cc2c(cc1OC)C1N(CC2)C(C(=O)c2cccs2)=NN1c1ccccc1 (configuration not stated)	none
CCNc1c2c(nc3ccccc13)CC(C)(C)CC2=O	Dicer inh 3.05
Nc1ccccc1C(=O)NNC(=O)c1ccccc1Cl	none
CCOc1ccc(S(=O)(=O)N2CCCN(S(=O)(=O)c3ccc(OCC)cc3)CC2)cc1	none
COc1ccc(N=C(N)N=C(N)N)cc1	Dicer inh 6.3
O=C1CC(c2ccc(Cl)cc2)CC2=C1C(c1cccs1)n1c(nc3ccccc31)N2 (configuration not stated)	none
O=C(c1cc2n(n1)C(C(F)(F)F)CC(c1ccc(Cl)cc1)N2)N1CCCC1 (configuration not stated)	none
CCCCCOC(=O)C1=C(C)NC2=C(C(=O)CCC2)C1c1ccc(OC)c(OC)c1 (configuration not stated)	none
Nc1nc(NC(=O)CCCC(=O)O)nn1-c1ccccc1	Dicer inh 16
CCn1c2c(c3cc(C)ccc31)CCCC2=O	none
CCOC(=O)N1CCN(C(=O)CSc2ncccn2)CC1	none
Cc1ccc2c(C)c(C(=O)N(Cc3ccc(N(C)C)cc3)C3CCS(=O)(=O)C3)oc2c1 (configuration not stated)	Dicer inh 5.09
O=S(=O)(c1ccccc1)n1nc(-c2ccccc2)nc1NCc1ccc(Cl)cc1	none
COc1ccccc1NC(=S)Nc1ccccn1	none
CC1=C(C(N)=O)C(c2ccccc2Cl)n2nnnc2N1 (configuration not stated)	none
Cn1c(=O)c2c(nc(N3CCCCCC3)n2C)n(C)c1=O	none
ON/C=N/c1nc2c(s1)CCc1ccccc1-2	none
CN(C)c1ccc(/C=C(\C#N)C(N)=O)c(Cl)c1	none
Cc1nnc(Nc2c(C)n(C)n(-c3ccccc3)c2=O)[nH]c1=O	none
O=c1/c(=C/c2ccc(F)cc2)sc2nc3ccccc3n12	none
Nc1cc(=O)[nH]c2nnc(SCc3ccccc3Cl)n12	none
Nc1ccc(O)c2c1C(=O)c1c(N)ccc(O)c1C2=O	Dicer inh 3.23
CC(C)c1ccc(NCN2C(=O)c3ccccc3C2=O)cc1	none
Cc1cc(C)cc(NC(=S)NCCCNC(=O)OC(C)(C)C)c1	none
COCCOC(=O)C1=C(C)NC2=C(C(=O)CC(C)(C)C2)C1c1coc2ccccc2c1=O (configuration not stated)	none
COC(=O)C1=C(C)NC2=C(C(=O)CC(c3ccccc3)C2)C1c1ccccc1Cl (configuration not stated)	none
Cc1nc2sccn2c1-c1csc(Nc2ccc(Br)cc2)n1	Dicer inh 4.21
S=C(NCCc1ccccc1)NNC(=S)NC1CC2C=CC1C2 (configuration not stated)	none
CNC(=S)NNC(=O)c1sc2nc(C)cc(C)c2c1N	Dicer inh 4.6
Oc1c(C(Nc2ccccn2)c2ccccc2Cl)ccc2cccnc12 (configuration not stated)	Dicer inh 3.9
O=C1Nc2ccccc2/C1=C\c1ccccc1N1CCN(Cc2ccccc2)CC1	none
COc1ccc(C2Oc3c(OC)cccc3C3CC(c4cc(C)ccc4O)=NN32)cc1O (configuration not stated)	none
CN(C)c1ccc(-c2nc3n(n2)C(c2cccnc2)C2=C(CC(C)(C)CC2=O)N3)cc1 (configuration not stated)	none
Cc1ccc2occ(C3Nc4ccccc4NC4=C3C(=O)CC(c3ccccc3)C4)c(=O)c2c1 (configuration not stated)	none
CN(C)c1ccc(CNc2nc3ccccc3n2C)cc1	none
Oc1c(C(Nc2ccccc2Cl)c2ccccn2)ccc2cccnc12 (configuration not stated)	none
COc1ccc(C2C3=C(CC(C)(C)CC3=O)Nc3ccc4ccccc4c32)cc1OC (configuration not stated)	none
C#CCOc1nc2c(c(=O)n(C)c(=O)n2C)n1Cc1ccccc1	none
CN(C)/C=C(/C(=O)c1ccc(C(F)(F)F)cc1)c1nnnn1-c1ccccc1	none
Cc1nc(C)c(-c2csc(Nc3ccccc3)n2)s1	Dicer inh 5.08
CCCOC(=O)CSc1[nH]c(=O)cc(C)c1C#N	none
COc1ccc(-c2cc(=O)c3ccccc3o2)cc1	none
O=C(NCCc1ccccc1)c1cnn2c1NC(c1ccc(Br)cc1)CC2C(F)(F)F (configuration not stated)	none
O=C1OC(c2ccccc2)=N/C1=C\c1cccc([N+](=O)[O-])c1	none
CCOC(=O)c1c(O)c2ccccc2n(C)c1=O	none
O=C(CCSc1nc(-c2ccco2)cc(C(F)(F)F)n1)Nc1ccccc1	none
COCCCNC(=S)NNC(=O)CSCc1c(C)c(C)c(C)c(C)c1C	none
CCOC(=O)c1sc(NC(=O)CCCC(=O)O)nc1C	none
CC1=C(C(=O)OCC2CCCO2)C(c2ccccc2OCc2ccccc2)C2=C(CCCC2=O)N1 (configuration not stated)	Dicer inh 3.6
Cc1onc(-c2ccccc2)c1C(=O)NNC(=O)c1nc(-c2cccs2)no1	none
COc1cc(C2Nc3ccccc3NC3=C2C(=O)CC(C)(C)C3)ccc1OCc1ccccc1 (configuration not stated)	none
Cc1c2c(=O)n(-c3nc4ccccc4s3)[nH]c2cc(=O)n1Cc1ccc(C(=O)O)cc1	Dicer inh 27.1
CCN(CC)CC#CC(O)(c1ccccc1)c1cccc(F)c1 (configuration not stated)	none
O=C(Oc1c(-c2ccccc2)c(=O)n2c3c(cccc13)CCC2)c1cccs1	none
COC(=O)C1=C(C)NC2=C(C(=O)CC(c3ccc(Cl)cc3)C2)C1c1ccc(C)cc1 (configuration not stated)	none
Cc1cc2n(n1)C(c1ccc(C(=O)O)cc1)Nc1c(C)cccc1-2 (configuration not stated)	none
Cc1cc2n(n1)C(c1ccc(O)c(O)c1)Nc1c(C)cccc1-2 (configuration not stated)	none
Cc1ccc(Cn2nc(C)ccc2=O)cc1	none
Fc1ccc(CN2CCN(C3CCCCC3)CC2)cc1	none
CCOC(=O)c1ccc([N+](=O)[O-])o1	none
COc1ccc(-c2[nH]ncc2CN2CCN(c3ncc(C(F)(F)F)cc3Cl)CC2)cc1	none
Cc1ccc2c(=O)c(C(=O)c3ccccc3C)coc2c1	none
Cc1nc(N)sc1-c1csc(Nc2ccc(Br)cc2)n1	none
CCN(CC)c1c([N+](=O)[O-])c(=O)sc2ccccc12	none
O=C1CC(NC2CCN(c3ncc(Cl)cc3Cl)CC2)C(=O)N1c1ccc(F)cc1 (configuration not stated)	none
CC(C)CCn1c(C2CC(=O)N(c3ccccc3)C2)nc2ccccc21 (configuration not stated)	Dicer inh 3.72
CN=C(C)/C(C(=O)OC)=C(/O)c1snnc1C	none
O=C1OC2(CCCC2)OC(=O)C1=Cc1ccoc1	Dicer inh 3.5
COc1ccc(S(=O)(=O)Nc2c(C)cc(O)cc2C)cc1	Dicer inh 5.2
CCOc1ccc(N2CC(c3nc4ccccc4n3CC)CC2=O)cc1 (configuration not stated)	none
Cc1nn(-c2ccccc2)c(C)c1C(=O)Oc1ccc(Cl)cc1Cl	none
CSC(SC)=C(C#N)C(=O)c1ccc(Cl)cc1	none
Nc1c(-c2nnnn2-c2ccc(F)cc2)cnc2cc(Cl)ccc12	none
CCCCCCCCSc1ncn[nH]1	none
Cc1cccc(N2C(=O)CC(Sc3ccccc3C(=O)O)C2=O)c1C (configuration not stated)	none
CCN(CC)c1ccc(C2Nc3c(C)cccc3-c3cc(C)nn32)c(O)c1 (configuration not stated)	none
